Inconclusive results are not listed. The source made the active and inactive calls. Calls come from the whole dose curve; as a rule, active = well fitted curve in the direction sought with a large enough effect; inconclusive = small, poorly fitted or top-dose-only effect, or another doubt; inactive = no such curve, though single readings can be large; an effect the other way counts as inactive or inconclusive.
Assays:
[1] = qHTS Assay for Identifying Gametocytocidal Compounds (AID 743244);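 note: % is set by controls: 0 for no effect and ±100 for the full control effect; actives lower the fluorescent signal which means gametocytes are killed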; conditions: P. falciparum 3D7 stage III-V gametocytes, alamarBlue, 72 h; max response: stronger effect = lower value
Procedure, shortened: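 P. falciparum 3D7 stage III–V gametocytes (20,000 cells/well) were exposed to compounds for 72 h at 37 °C, 5% CO2. AlamarBlue was then added for 24 h; decreased resorufin fluorescence (Ex 525/Em 598 nm) indicated loss of viability.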

[2] = qHTS assay for measurement of the activity of small molecule inhibitors on Zika virus induced Caspase-3 activity in human iPSC derived neural progenitor cells (hNPCs) (AID 1224857); note: % of control where 0% means no effect; nearly all actives have a fitted effect of over 65% in size
Procedure, shortened: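 hNPCs seeded 350 cells/well, cultured 16–20 h; compounds added 1 h before ZIKV (2 FFU/cell), 37 C 6 h. Caspase-Glo 3/7 luminescence after 30 min RT; % inhibition from induction scaled to uninfected (0%) and infected (100%) wells.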

[3] = qHTS assay for measurement of the activity of small molecule inhibitors on Zika virus induced Caspase-3 activity in human astrocytoma cells (AID 1224859);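 note: plate controls were ZIKV-infected untreated cells for no effect and uninfected cells for full effect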
Procedure, shortened: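 Luminescence read-out (Caspase-Glo 3/7, 30 min RT) of caspase activity in SNB-19 cells infected 6 h with ZIKV, 2 FFU/cell, after 1 h compound pretreatment; % inhibition from induction normalised to uninfected (0%) and infected (100%) wells.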

[4] = qHTS assay to identify small molecule inhibitors of chordoma cells - UCH-1 (AID 1259355); note: % is set by controls: 0 for no effect and ±100 for the full control effect; nearly all actives have a fitted effect of over 55% in size
Procedure, shortened: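 Cells (800/well) were seeded and left overnight at 37 C, 5% CO2, then treated with drugs at 15 concentrations plus a combination mix of auranofin, camptothecin, doxorubicin, rubitecan and topotecan. Viability after 48hr was read by CellTiter-Glo luminescence.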

[5] = qHTS assay to identify small molecule inhibitors of chordoma cells - UCH-2 (AID 1259356); note: series mostly up to about 46 µM; % is set by controls: 0 for no effect and ±100 for the full control effect
[6] = P-glycoprotein substrates identified in KB-8-5-11 adenocarcinoma cell line, qHTS therapeutic library screen (AID 1346987); conditions: outcome: dose series up to 44.5 µM; note: nearly all actives have a fitted effect of over 65% in size
Procedure, shortened: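 KB-8-5-11, a colchicine-selected P-gp-overexpressing KB-3-1 subline, was grown without colchicine for the assay. Cells were seeded at 500 cells/well, dosed in concentration-response and incubated 72 h at 37 degree C, 5% CO2. Viability was read by CellTiter-Glo luminescence.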

[7] = NS1 protein of Zika virus - qHTS assay to identify small molecule inhibitors in human HEK 293 cells (AID 1347053);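 note: series mostly up to about 46 µM; plate controls were infected untreated cells for no effect and uninfected cells for full effect; nearly all actives have a fitted effect of over 55% in size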
Procedure, shortened: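 HEK 293 cells, seeded 20 h at 37 C, were pretreated with compound 1 h, then infected with ZIKV MR766 (MOI = 0.5) for 24 h. NS1 was read by TR-FRET with two anti-NS1 antibodies, normalized to uninfected and infected wells.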

[8] = qHTS of pediatric cancer cell lines to identify multiple opportunities for drug repurposing: Primary screen for TC32 cells (AID 1347089); note: % is set by controls: 0 for no effect and ±100 for the full control effect; nearly all actives have a fitted effect of over 60% in size
Procedure, shortened: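 Luminescent CellTiter-Glo read-out of metabolically active TC32 cells after 48 h compound exposure. Primary: MIPE 11-point, 0.78 nM–46 µM; NPC 8-point, 0.59 nM–46 µM. Confirmatory: 11-point dilutions.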

[9] = qHTS of pediatric cancer cell lines to identify multiple opportunities for drug repurposing: Primary screen for DAOY cells (AID 1347090);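 note: series mostly up to about 46 µM; plate controls were DMSO for no effect and bortezomib for full effect; nearly all actives have a fitted effect of over 55% in size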
Procedure, shortened: (§1)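 Viability measured as metabolically active cells via CellTiter-Glo luminescence following 48 hours of compound exposure, 11-point dilutions in confirmatory testing. 500-1,000 cells/well plated 5 hours before dosing; controls were DMSO and 2.3 µM bortezomib.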

[10] = qHTS of pediatric cancer cell lines to identify multiple opportunities for drug repurposing: Primary screen for SJ-GBM2 cells (AID 1347091);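 note: plate controls were DMSO neutral control for no effect and bortezomib for full effect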
Procedure, shortened: as §1

[11] = P-glycoprotein substrates identified in KB-3-1 adenocarcinoma cell line, qHTS therapeutic library screen (AID 1346986); conditions: outcome: dose series up to 44.5 µM; note: % is set by controls: 0 for no effect and ±100 for the full control effect; nearly all actives have a fitted effect of over 60% in size
Procedure, shortened: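 KB-3-1 parental and colchicine-selected P-gp-overexpressing KB-8-5-11 cells (colchicine omitted during assay), 500 cells/well, dosed in dose-response for 72 h at 37 °C; CellTiter-Glo luminescence. Cytotoxic: curve class -1.1 to -2.4, max response >50%, AC50 < 10 uM.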

C[C@@H](c1ncncc1F)C(O)(Cn1cncn1)c1ccc(F)cc1F (stereo not given in full)
inactive: max response [1] 4.12% | outcome [2] | outcome [3] | outcome [4] | outcome [5] | outcome [6] | outcome [7] | outcome [8] | outcome [9] | outcome [10]

CC(C(=O)O)c1ccc2c(c1)Cc1cccnc1O2 (stereo not given)
inactive: max response [1] -8.08% | outcome [2] | outcome [3] | outcome [4] | outcome [5] | outcome [6] | outcome [7] | outcome [8] | outcome [9] | outcome [10]

NC(N)=NCCN1CCCCCCC1
inactive: max response [1] 21% | activity change, negative = inhibition [2] 6.93% [at 0.568 µM] | activity change, negative = inhibition [3] -3.82% [at 0.568 µM] | outcome [4] | outcome [5] | outcome [6] | activity change, negative = inhibition [7] -1.99% [at 0.593 µM] | activity change, negative = cytotoxic [8] 19.1% [at 0.594 µM] | activity change, negative = cytotoxic [9] 7.11% [at 0.597 µM] | activity change, negative = cytotoxic [10] 15.5% [at 0.597 µM]

NC(N)=NS(=O)(=O)c1ccc(N)cc1
inactive: outcome [2] | outcome [3] | outcome [4] | outcome [5] | outcome [6] | outcome [7] | outcome [8] | outcome [9] | outcome [10]

C=CCSCC1Nc2cc(Cl)c(S(N)(=O)=O)cc2S(=O)(=O)N1 (stereo not given)
inactive: max response [1] 15.7% | outcome [2] | outcome [3] | outcome [4] | outcome [5] | outcome [6] | outcome [7] | outcome [8] | outcome [9] | outcome [10]

CC(=O)[C@@]1(O)CC[C@H]2[C@@H]3C[C@H](C)C4=CC(=O)C=C[C@]4(C)[C@@]3(F)[C@@H](O)C[C@@]21C
inactive: max response [1] -2.09% | outcome [2] | outcome [3] | outcome [4] | outcome [5] | outcome [6] | outcome [7] | outcome [8] | outcome [9] | outcome [10]

CC(C)C[C@@H](N)C(=O)O
inactive: max response [1] -9.37% | outcome [2] | outcome [3] | outcome [4] | outcome [5] | outcome [11] | outcome [6] | outcome [7] | outcome [8] | outcome [9] | outcome [10]

Cc1ccc(S(=O)(=O)NC(=O)NC2CCCCC2)cc1
inactive: max response [1] 0.0407% | outcome [2] | outcome [3] | outcome [4] | outcome [5] | outcome [6] | outcome [7] | outcome [8] | outcome [9] | outcome [10]

NS(=O)(=O)c1cc(-c2nn[nH]n2)c(NCc2cccs2)cc1Cl
inactive: max response [1] 54.3% | outcome [2] | outcome [3] | outcome [4] | outcome [5] | outcome [6] | outcome [7] | outcome [8] | outcome [9] | outcome [10]

O=S1(=O)OC(c2ccc(O)cc2)(c2ccc(O)cc2)c2ccccc21
inactive: max response [1] 21.8% | outcome [2] | outcome [3] | outcome [4] | outcome [5] | outcome [6] | outcome [7] | outcome [8] | outcome [9] | outcome [10]

CN1C(=O)CC(c2ccccc2)C1=O (stereo not given)
inactive: max response [1] -11.3% | outcome [2] | outcome [3] | outcome [4] | outcome [5] | outcome [6] | outcome [7] | outcome [8] | outcome [9] | outcome [10]

Nc1ccc(C(=O)Oc2ccccc2)c(O)c1
inactive: max response [1] -7.01% | outcome [2] | outcome [3] | outcome [4] | outcome [5] | outcome [6] | outcome [7] | outcome [8] | outcome [9] | outcome [10]

NC(=O)c1ccc([N+](=O)[O-])cc1Cl
inactive: max response [1] -9.98% | outcome [2] | outcome [3] | outcome [4] | outcome [5] | outcome [6] | outcome [7] | outcome [8] | outcome [9] | outcome [10]

CCN(CC)S(=O)(=O)c1ccc(C(=O)O)cc1
inactive: outcome [2] | outcome [3] | outcome [4] | outcome [5] | outcome [6] | outcome [7] | outcome [8] | outcome [9] | outcome [10]

CCOC(=O)OC(C)OC(=O)[C@@H]1N2C(=O)[C@@H](NC(=O)[C@H](N)c3ccccc3)[C@H]2SC1(C)C (stereo not given in full)
inactive: max response [1] 15.8% | outcome [2] | outcome [3] | outcome [4] | outcome [5] | outcome [6] | outcome [7] | outcome [8] | outcome [9] | outcome [10]

CC(C)(C)C(=O)OCOC(=O)[C@@H]1N2C(=O)[C@@H](NC(=O)[C@H](N)c3ccccc3)[C@H]2SC1(C)C
inactive: max response [1] 0.54% | outcome [2] | outcome [3] | outcome [4] | outcome [5] | outcome [6] | outcome [7] | outcome [8] | outcome [9] | outcome [10]

CCCCCC(C)N (stereo not given)
inactive: max response [1] 7.89% | outcome [2] | outcome [3] | outcome [4] | outcome [5] | outcome [6] | outcome [7] | outcome [8] | outcome [9] | outcome [10]

Cc1cccc(C(=O)O)c1O
inactive: max response [1] 2.78% | outcome [2] | outcome [3] | outcome [4] | outcome [5] | outcome [6] | outcome [7] | outcome [8] | outcome [10]

CC1CCN(CCCC(=O)c2ccc(F)cc2)CC1
inactive: max response [1] 1.92% | outcome [2] | outcome [3] | outcome [4] | outcome [5] | outcome [6] | outcome [7] | outcome [8] | outcome [10]

CCOC(=O)c1cccnc1
inactive: max response [1] 2.39% | outcome [2] | outcome [3] | outcome [4] | outcome [5] | outcome [6] | outcome [7] | outcome [8] | outcome [9]

CCOC(=O)[C@H](CCc1ccccc1)N[C@@H](C)C(=O)N1Cc2cc(OC)c(OC)cc2C[C@H]1C(=O)O
inactive: max response [1] 0.618% | outcome [2] | outcome [3] | outcome [4] | outcome [5] | outcome [6] | outcome [7] | outcome [8] | outcome [10]
